Active and inactive are the calls of the source. Rule for the calls: active = hit-call score of the fitted dose curve at least 0.9, where 1 is the maximum; inactive = score below 0.9.
Legend:
Settings in all cases: mRNA level, 48 h; actives raise or lower the signal
[1] = read-out: Apoptosis regulator Bcl-2 (Homo sapiens) (UniProt P10415); experiment: LTEA_HepaRG_BCL2: Life Technologies and Expression Analysis (LTEA) Assay for Bcl-2 gene using HepaRG (AID 2283475)
Method in brief: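 Plated human HepaRG cells are exposed to test chemicals for 48 h across eight concentrations from 100 uM downward in half-log steps (0.5% DMSO). BCL2 expression is then measured by qRT-PCR with housekeeping normalisation and fitted bidirectionally against vehicle.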

[2] = read-out: Bcl-2 (BID) gene, BID (gene 637); experiment: LTEA_HepaRG_BID: Life Technologies and Expression Analysis (LTEA) Assay for Bcl-2 (BID) gene using HepaRG (AID 2283476)
Method in brief: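 Cells are plated, cultured 48 h, switched to serum-free induction medium, then dosed 48 h (100 uM top, half-log steps, 0.5% DMSO). RNA is isolated and BID expression read by qRT-PCR.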

Caspase-3 (Homo sapiens) = Caspase-3 (Homo sapiens) (UniProt P42574); experiment: LTEA_HepaRG_CASP3: Life Technologies and Expression Analysis (LTEA) Assay for cysteine-aspartic acid protease (CASP3) using HepaRG (AID 2283477)
Method in brief: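 In HepaRG liver cells dosed for 48 h at up to 100 uM (eight-point, duplicate), CASP3 expression changes are scored by qRT-PCR. Activity is fitted in both directions with 0.5% DMSO as baseline.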

[3] = read-out: Cytochrome P450 (CYP24A1), CYP24A1 (gene 1591); experiment: LTEA_HepaRG_CYP24A1: Life Technologies and Expression Analysis (LTEA) Assay for Cytochrome P450 (CYP24A1) using HepaRG (AID 2283478)
Method in brief: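 Human liver HepaRG cultures receive each chemical for 48 h across an eight-point half-log series topping at 100 uM in 0.5% DMSO. Induction or suppression of CYP24A1 mRNA is scored relative to vehicle after housekeeping-gene normalization.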

[4] = read-out: Cytochrome P450 (CYP1A2), CYP1A2 (gene 1544); experiment: LTEA_HepaRG_CYP1A2: Life Technologies and Expression Analysis (LTEA) Assay for Cytochrome P450 (CYP1A2) using HepaRG (AID 2283479)
Method in brief: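 Assesses CYP1A2 mRNA in human HepaRG liver cells after 48 h chemical exposure at up to 100 uM. Values come from qRT-PCR with bidirectional curve fitting relative to DMSO.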

[5] = read-out: cysteine-aspartic acid protease (CASP8), CASP8 (gene 841); experiment: LTEA_HepaRG_CASP8: Life Technologies and Expression Analysis (LTEA) Assay for cysteine-aspartic acid protease (CASP8) using HepaRG (AID 2283480)
Method in brief: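 qRT-PCR readout of CASP8 mRNA, normalized to three housekeeping genes, after 48 h chemical exposure of HepaRG cells; 8-point half-log series, top 100 uM, 0.5% DMSO vehicle. Bidirectional curve fitting against DMSO baseline.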

[6] = read-out: Cytochrome P450 (CYP2B6), CYP2B6 (gene 1555); experiment: LTEA_HepaRG_CYP2B6: Life Technologies and Expression Analysis (LTEA) Assay for Cytochrome P450 (CYP2B6) using HepaRG (AID 2283481)
Method in brief: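 Using 48 h treatment of HepaRG cells in serum-free induction medium, concentrations spanned half-log steps from 100 uM in 0.5% DMSO vehicle. CYP2B6 mRNA induction or loss is scored by qRT-PCR against DMSO.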

[7] = read-out: Cytochrome P450 2C19 (Homo sapiens) (UniProt P33261); experiment: LTEA_HepaRG_CYP2C19: Life Technologies and Expression Analysis (LTEA) Assay for CYP2C19 using HepaRG (AID 2283482)
Method in brief: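 Human HepaRG liver cells received test chemicals for 48 h (highest 100 uM, half-log dilutions in 0.5% DMSO). CYP2C19 mRNA induction or loss is read by multiplexed qRT-PCR and fitted in both directions versus vehicle.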

CYP2C8 (gene 1558) = experiment: LTEA_HepaRG_CYP2C8: Life Technologies and Expression Analysis (LTEA) Assay for CYP2C8 using HepaRG (AID 2283483)
Method in brief: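 HepaRG (human liver line), 48 h chemical exposure, 8-pt half-log series from 100 uM, 0.5% DMSO vehicle. Readout: CYP2C8 transcript by qRT-PCR, housekeeping-normalized. Bidirectional fit vs DMSO baseline.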

CYP2C9 (gene 1559) = experiment: LTEA_HepaRG_CYP2C9: Life Technologies and Expression Analysis (LTEA) Assay for CYP2C9 using HepaRG (AID 2283484)
Method in brief: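 HepaRG, 48 h dosing, 8-pt half-log series, top 100 uM, 0.5% DMSO vehicle. Read-out: CYP2C9 transcript by TaqMan qRT-PCR, housekeeping-normalized (ACTB/GAPDH/POLR2A). Gain or loss fitted vs DMSO baseline.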

Sequence of Cytochrome P450 2C19 (Homo sapiens) (P33261 whole entry, looked up): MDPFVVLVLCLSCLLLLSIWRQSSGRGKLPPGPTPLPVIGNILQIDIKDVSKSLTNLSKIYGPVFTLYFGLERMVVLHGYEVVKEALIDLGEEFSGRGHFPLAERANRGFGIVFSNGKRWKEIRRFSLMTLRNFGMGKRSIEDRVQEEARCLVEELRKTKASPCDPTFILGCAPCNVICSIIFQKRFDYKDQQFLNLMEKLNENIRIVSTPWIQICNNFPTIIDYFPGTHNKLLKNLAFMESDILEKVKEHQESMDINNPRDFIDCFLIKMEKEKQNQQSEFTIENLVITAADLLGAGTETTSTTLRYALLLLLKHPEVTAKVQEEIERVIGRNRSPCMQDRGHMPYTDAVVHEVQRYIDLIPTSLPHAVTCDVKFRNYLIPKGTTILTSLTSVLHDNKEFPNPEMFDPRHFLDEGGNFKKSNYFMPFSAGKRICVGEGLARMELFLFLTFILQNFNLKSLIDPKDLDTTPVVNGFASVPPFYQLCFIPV
Sequence of Caspase-3 (Homo sapiens) (P42574 whole entry, looked up): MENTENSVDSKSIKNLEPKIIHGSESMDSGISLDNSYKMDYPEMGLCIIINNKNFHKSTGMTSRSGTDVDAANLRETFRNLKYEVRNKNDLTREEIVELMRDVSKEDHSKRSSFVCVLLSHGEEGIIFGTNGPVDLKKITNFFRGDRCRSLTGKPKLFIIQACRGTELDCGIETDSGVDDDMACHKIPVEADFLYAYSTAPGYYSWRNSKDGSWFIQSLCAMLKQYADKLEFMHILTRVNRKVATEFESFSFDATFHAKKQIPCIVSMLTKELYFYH
Sequence of Apoptosis regulator Bcl-2 (Homo sapiens) (P10415 whole entry, looked up): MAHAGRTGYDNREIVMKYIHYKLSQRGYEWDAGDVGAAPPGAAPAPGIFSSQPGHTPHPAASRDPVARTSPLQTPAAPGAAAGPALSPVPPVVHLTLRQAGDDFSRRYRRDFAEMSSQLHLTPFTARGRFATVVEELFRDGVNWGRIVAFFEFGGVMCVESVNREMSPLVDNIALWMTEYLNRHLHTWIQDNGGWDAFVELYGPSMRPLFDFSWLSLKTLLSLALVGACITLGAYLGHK

## Nc1cccc(N)c1
[1]
  outcome: inactive
[2]
  outcome: inactive
Caspase-3 (Homo sapiens)
  outcome: inactive
[3]
  outcome: inactive
[4]
  AC50: 33 µM (active)
[5]
  outcome: inactive
[6]
  outcome: inactive
[7]
  outcome: inactive
CYP2C8 (gene 1558)
  outcome: inactive
CYP2C9 (gene 1559)
  outcome: inactive

## O=C(O)CCN(C1(C(=O)NO)CCCC1)S(=O)(=O)c1ccc(Oc2ccc(F)cc2)cc1
[1]
  outcome: inactive
[2]
  outcome: inactive
Caspase-3 (Homo sapiens)
  outcome: inactive
[3]
  outcome: inactive
[4]
  outcome: inactive
[5]
  outcome: inactive
[6]
  outcome: inactive
[7]
  outcome: inactive
CYP2C8 (gene 1558)
  outcome: inactive
CYP2C9 (gene 1559)
  outcome: inactive

## Cc1ccc(C)c(O)c1
[1]
  outcome: inactive
[2]
  outcome: inactive
Caspase-3 (Homo sapiens)
  outcome: inactive
[3]
  outcome: inactive
[4]
  AC50: 51.2 µM (active)
[5]
  outcome: inactive
[6]
  AC50: 51.2 µM (active)
[7]
  outcome: inactive
CYP2C8 (gene 1558)
  outcome: inactive
CYP2C9 (gene 1559)
  outcome: inactive

## O=C(O)c1cccc(N(Cc2cccnc2)c2ccc(OC(F)F)c(OC(F)F)c2)c1
[1]
  outcome: inactive
[2]
  outcome: inactive
Caspase-3 (Homo sapiens)
  outcome: inactive
[3]
  AC50: 3.16 nM (active)
[4]
  outcome: inactive
[5]
  outcome: inactive
[6]
  outcome: inactive
[7]
  outcome: inactive
CYP2C8 (gene 1558)
  outcome: inactive
CYP2C9 (gene 1559)
  outcome: inactive

## Fc1ccccc1[C@@H](F)COC1CCC(Nc2ncnc3[nH]ncc23)CC1 (some centres undefined)
[1]
  AC50: 30.7 µM (active)
[2]
  outcome: inactive
Caspase-3 (Homo sapiens)
  AC50: 24.9 µM (active)
[3]
  outcome: inactive
[4]
  AC50: 29.1 µM (active)
[5]
  outcome: inactive
[6]
  AC50: 30.9 µM (active)
[7]
  AC50: 67.9 µM (active)
CYP2C8 (gene 1558)
  outcome: inactive
CYP2C9 (gene 1559)
  AC50: 37.7 µM (active)

## O=C(NS(=O)(=O)/C=C/c1ccccc1)c1ccc(F)cc1Cl
[1]
  outcome: inactive
[2]
  outcome: inactive
Caspase-3 (Homo sapiens)
  outcome: inactive
[3]
  outcome: inactive
[4]
  outcome: inactive
[5]
  outcome: inactive
[6]
  AC50: 0.459 µM (active)
[7]
  AC50: 2.51 µM (active)
CYP2C8 (gene 1558)
  outcome: inactive
CYP2C9 (gene 1559)
  outcome: inactive

## COc1cccc(-c2ccc(/C=C\CN3CCCCCC3)cc2Cl)c1
[1]
  AC50: 67.4 µM (active)
[2]
  outcome: inactive
Caspase-3 (Homo sapiens)
  outcome: inactive
[3]
  outcome: inactive
[4]
  AC50: 69.9 µM (active)
[5]
  outcome: inactive
[6]
  AC50: 77.3 µM (active)
[7]
  AC50: 74.9 µM (active)
CYP2C8 (gene 1558)
  AC50: 74.1 µM (active)
CYP2C9 (gene 1559)
  AC50: 70.8 µM (active)

## C=CC(=C)CCC=C(C)C
[1]
  outcome: inactive
[2]
  outcome: inactive
Caspase-3 (Homo sapiens)
  outcome: inactive
[3]
  outcome: inactive
[4]
  AC50: 27.2 µM (active)
[5]
  outcome: inactive
[6]
  outcome: inactive
[7]
  outcome: inactive
CYP2C8 (gene 1558)
  outcome: inactive
CYP2C9 (gene 1559)
  outcome: inactive

## CCc1cc(SCc2sc(-c3ccc(C(F)(F)F)cc3)nc2CN2CCN(c3ccc(OC)cc3)CC2)ccc1OCC(=O)O
[1]
  AC50: 8.96 µM (active)
[2]
  AC50: 206 nM (active)
Caspase-3 (Homo sapiens)
  outcome: inactive
[3]
  outcome: inactive
[4]
  outcome: inactive
[5]
  AC50: 15.8 µM (active)
[6]
  AC50: 7.48 µM (active)
[7]
  AC50: 7.52 µM (active)
CYP2C8 (gene 1558)
  outcome: inactive
CYP2C9 (gene 1559)
  AC50: 76.6 µM (active)

## CCCCC(CC)COC(=O)c1ccc(C(=O)OCC(CC)CCCC)cc1 (centres undefined)
[1]
  outcome: inactive
[2]
  outcome: inactive
Caspase-3 (Homo sapiens)
  outcome: inactive
[3]
  outcome: inactive
[4]
  outcome: inactive
[5]
  outcome: inactive
[6]
  outcome: inactive
[7]
  outcome: inactive
CYP2C8 (gene 1558)
  outcome: inactive

## CC(=O)OCCC(C)C
[1]
  outcome: inactive
[2]
  outcome: inactive
Caspase-3 (Homo sapiens)
  outcome: inactive
[3]
  outcome: inactive
[4]
  outcome: inactive
[5]
  outcome: inactive
[6]
  outcome: inactive
[7]
  outcome: inactive
CYP2C8 (gene 1558)
  outcome: inactive
CYP2C9 (gene 1559)
  outcome: inactive
